Source: PubChem BioAssay
PfHsp40 rescue = rescue of PfHsp40-mediated yeast toxicity; S. cerevisiae expressing PfHsp40, growth rescue, ATP luminescence; growth rescue, % at 12.5 µM; 0.68% of 340,000 active; in the data active = growth rescue above about 28%, passing the limit was not always enough; inconclusive = no clear call, values can overlap the other calls;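 also: yeast W303a lacking pdr1 and pdr3 grown in galactose medium; growth measured after three days at 30 °C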
PrP 5UTR inh = suppresses PrP 5' UTR mRNA reporter expression. AID 488862. cell-based PrP 5' UTR mRNA reporter, plate reader. inhibition, % (concentration not given with the values). 0.35% of 340,000 active; in the data active = inhibition above about 52%; also: 0 = median of the neutral control wells
FadD28 binding = inhibitors of Mycobacterium tuberculosis FadD28 bisubstrate binding; 0.22% of 360,000 active; FadD28 bisubstrate probe binding, fluorescence polarization; inhibition, % at 12.5 µM; in the data active = inhibition above about 8.5%, passing the limit was not always enough; inconclusive = no clear call, values can overlap the other calls
Mtb BioA inh = blocks M. tuberculosis BioA enzyme activity; AID 602481; 0.096% of 360,000 active; inhibition, % at 9.99 µM; purified M. tuberculosis BioA enzyme, plate reader; in the data active = inhibition above about 40%; inconclusive = no clear call, values can overlap the other calls
Yp Topo-I inh = inhibitors of Yersinia pestis topoisomerase I | Y. pestis Topo-I cleavage product accumulation, plate reader | activity, % at 10 µM | 0.064% of 360,000 active | AID 504884; in the data active = activity above about 50%, passing the limit was not always enough; inconclusive = no clear call, values can overlap the other calls
PrP UTR cherry = prion 5' UTR mRNA inhibition, cherry-pick retest | shares compounds with PrP 5UTR inh | cell-based prion protein 5' UTR reporter, plate reader | inhibition, % at 2.5 µM | 48% of 1,100 active; in the data active = inhibition above about 54%; inconclusive = no clear call, values can overlap the other calls
* marks the source's active call; other numbers are inactive results. A selection: hits, their analogues and other compounds. The true share with any hit is near 1.1%.

Results for CCN1C=CC(=C2C(=O)c3ccccc3C2=O)C=C1 ?
PfHsp40 rescue: 0.1; PrP 5UTR inh: 87.8*; FadD28 binding: -1.5; Mtb BioA inh: -1.5; Yp Topo-I inh: 1.6; PrP UTR cherry: 90.7*

What do the screens show for `C[C@H](CO)N1C[C@H](C)[C@@H](CN(C)Cc2ccc(C(F)(F)F)cc2)Oc2ccc(NC(=O)Cc3ccccc3)cc2C1=O`?
Mtb BioA inh: 0.5

Results for CCOc1ccc(CN2C(=O)c3ccccc3C2=O)cc1C(=O)Nc1nnc(SCC)s1 ?
PfHsp40 rescue: 0.2; PrP 5UTR inh: -10.6; FadD28 binding: -2.3; Mtb BioA inh: 0.0; Yp Topo-I inh: 1.3

How did Cc1ccc(-c2noc(CCC(=O)Nc3ccc4c(c3)OCO4)n2)cc1 do in these assays?
PfHsp40 rescue: -0.9; PrP 5UTR inh: 59.8*; FadD28 binding: -0.6; Mtb BioA inh: 3.1; Yp Topo-I inh: -4.0; PrP UTR cherry: -15.0

What do the screens show for `C[C@]12CC[C@H](O)C[C@H]1CC[C@@H]1[C@@H]2C[C@@H](O)[C@]2(C)[C@@H](C3=CC(=O)OC3)CC[C@]12O`?
PfHsp40 rescue: 0.5; PrP 5UTR inh: 59.0*; FadD28 binding: -0.2; Mtb BioA inh: 0.0; Yp Topo-I inh: 5.0; PrP UTR cherry: 65.7*

What do the screens show for `O=C(OCC(=O)c1c[nH]c2ccccc12)c1cccc(S(=O)(=O)N2CCCCCC2)c1`?
PfHsp40 rescue: -0.2; PrP 5UTR inh: -46.0; FadD28 binding: 5.4; Mtb BioA inh: -0.9; Yp Topo-I inh: -4.1

What do the screens show for `O=C(NCC1CCCCC1)[C@@H]1N[C@@H]2c3ccc(C4=CCCCC4)c(=O)n3C[C@@H]2[C@H]1CO`?
Mtb BioA inh: -2.1

What do the screens show for `Brc1ccc(N=Nc2ccc3ccccc3n2)cc1`?
PfHsp40 rescue: -3.4; PrP 5UTR inh: 82.0*; FadD28 binding: -1.6; Mtb BioA inh: -1.7; Yp Topo-I inh: -10.9; PrP UTR cherry: 80.1*

What do the screens show for `O=C(Nc1ccc2c(c1)[C@H]1C[C@H](CC(=O)N3CCc4ccccc4C3)O[C@H](CO)[C@H]1O2)c1cccnc1`?
Mtb BioA inh: 35.8

What do the screens show for `CCC(C)(C)c1ccc(Oc2ccc(N)cc2)cc1`?
PfHsp40 rescue: 0.4; PrP 5UTR inh: 87.3*; FadD28 binding: -1.9; Mtb BioA inh: -1.4; Yp Topo-I inh: 24.4; PrP UTR cherry: 88.5*

What do the screens show for `C/C=C/c1ccc2c(c1)O[C@@H](CN(C)Cc1ccc(F)cc1)[C@H](C)CN([C@H](C)CO)S2(=O)=O`?
Mtb BioA inh: -3.7

How did CC(C)NC(=O)N1C[C@H]2[C@@H](c3ccccc31)[C@@H](CO)N2Cc1ccc(Cl)cc1 do in these assays?
Mtb BioA inh: -4.5

How did CCC1CN2CCc3cc(OC)c(OC)cc3C2CC1CC1NCCc2c1[nH]c1ccc(O)cc21 (configuration not stated) do in these assays?
PfHsp40 rescue: -0.7; PrP 5UTR inh: 82.4*; FadD28 binding: -3.3; Yp Topo-I inh: -18.7; PrP UTR cherry: 87.0*

What do the screens show for `CC(=O)OC(C)(C)/C=C/C(=O)[C@](C)(O)C1[C@H](O)C[C@@]2(C)C3CC=C4C(C[C@H](O)C(=O)C4(C)C)[C@]3(C)C(=O)C[C@]12C` (some centres not stated)?
PfHsp40 rescue: -1.3; PrP 5UTR inh: 83.6*; FadD28 binding: -2.0; Mtb BioA inh: 1.1; Yp Topo-I inh: 6.1; PrP UTR cherry: 89.9*

Results for COc1ccc(CNC(=O)C[C@H]2C[C@@H]3c4cc(NC(=O)C5CCC5)ccc4O[C@@H]3[C@@H](CO)O2)cc1 ?
Mtb BioA inh: -3.5

Results for CCCN1C=CC(=C2C(=O)c3ccccc3C2=O)C=C1 ?
PfHsp40 rescue: -0.6; PrP 5UTR inh: 92.7*; FadD28 binding: 1.9; Mtb BioA inh: -1.0; Yp Topo-I inh: 12.4; PrP UTR cherry: 96.3*

Results for ClCCCc1cn(C[C@H]2CC[C@@H]([C@@H]3CC[C@H](Cn4cc(CCCCl)nn4)O3)O2)nn1 ?
PfHsp40 rescue: -1.8; PrP 5UTR inh: 68.3*; FadD28 binding: -1.9; Mtb BioA inh: 0.4; Yp Topo-I inh: 4.2; PrP UTR cherry: -12.7

What do the screens show for `COCC(=O)N[C@@H]1CC[C@H](CC(=O)N2CCCCC2)O[C@H]1CO`?
Mtb BioA inh: -1.2

How did Cc1ccc(CN(C)C(=O)c2cccc(S(=O)(=O)N3CCc4ccccc43)c2)cc1 do in these assays?
PfHsp40 rescue: -0.6; PrP 5UTR inh: 0.2; FadD28 binding: -1.2; Mtb BioA inh: 0.0; Yp Topo-I inh: -0.8

Results for Oc1ccc(Cl)cc1N=Nc1ccccc1 ?
PfHsp40 rescue: 0.9; PrP 5UTR inh: -22.6; FadD28 binding: -3.3; Mtb BioA inh: 0.5; Yp Topo-I inh: 0.9

How did CC(=O)c1c(C)[nH]c(C(=O)Nc2nc(C)cs2)c1C do in these assays?
PfHsp40 rescue: 0.3; PrP 5UTR inh: 65.2*; FadD28 binding: -1.9; Mtb BioA inh: -2.9; Yp Topo-I inh: 0.4; PrP UTR cherry: 43.5

Results for CO[C@@H]1CN(C)C(=O)c2ccc(NC(=O)NC(C)C)cc2OC[C@H](C)N(CCC(F)(F)F)C[C@H]1C ?
Mtb BioA inh: 0.8

How did COCC(=O)N(C)C[C@@H]1Oc2cc(-c3cncnc3)ccc2S(=O)(=O)N([C@H](C)CO)C[C@H]1C do in these assays?
Mtb BioA inh: -0.2

What do the screens show for `COc1cc2c(cc1OC)C(Cc1ccc(O)cc1)NCC2` (configuration not stated)?
PfHsp40 rescue: -1.0; PrP 5UTR inh: -24.0; FadD28 binding: -4.2; Mtb BioA inh: -1.0; Yp Topo-I inh: 9.4

Results for Cc1cc(SCc2cc(=O)n3ccsc3n2)nc2ccccc12 ?
PfHsp40 rescue: -1.5; PrP 5UTR inh: -12.5; FadD28 binding: -0.9; Yp Topo-I inh: 3.2

How did COc1cc(O)c(C(=O)O)c(-c2cc(O)c(O)cc2C)c1 do in these assays?
PfHsp40 rescue: 1.5; PrP 5UTR inh: 68.3*; FadD28 binding: 2.2; Mtb BioA inh: -0.2; Yp Topo-I inh: 2.9; PrP UTR cherry: -16.2

Results for O=C(/C=C/c1cccs1)Nc1ccc(Br)cn1 ?
PfHsp40 rescue: 1.2; PrP 5UTR inh: 60.9*; FadD28 binding: -0.2; Yp Topo-I inh: 11.4; PrP UTR cherry: 84.4*

What do the screens show for `O=C(Nc1ccccc1Cl)c1ccc(C(=O)Nc2ccccc2Cl)cc1`?
PfHsp40 rescue: -0.7; PrP 5UTR inh: 75.6*; FadD28 binding: 0.6; Yp Topo-I inh: -4.3; PrP UTR cherry: 1.1

What do the screens show for `CC(C)COC(=O)c1cccc2c1-c1ccccc1/C2=N\O`?
PfHsp40 rescue: inconclusive; PrP 5UTR inh: -9.1; FadD28 binding: -10.5; Mtb BioA inh: -0.2; Yp Topo-I inh: 40.3

How did CCN(CC)C(=S)Nc1ccc(OC)cc1 do in these assays?
PfHsp40 rescue: 2.0; PrP 5UTR inh: 55.5*; FadD28 binding: -5.1; Yp Topo-I inh: 3.5; PrP UTR cherry: -14.8

What do the screens show for `Cc1noc(C)c1S(=O)(=O)N(C)C[C@@H]1OCCCC[C@@H](C)Oc2ccc(NC(=O)NC3CCCCC3)cc2C(=O)N([C@H](C)CO)C[C@H]1C`?
Mtb BioA inh: -1.0

How did C[C@H]1CN([C@@H](C)CO)S(=O)(=O)c2ccc(-c3ccccc3)cc2O[C@@H]1CN(C)S(=O)(=O)c1ccccc1F do in these assays?
Mtb BioA inh: 0.9
